Results as given in the supplement of paper PMC11732987, “Enantioselective OTUD7B fragment discovery through chemoproteomics screening and high-throughput optimisation” (Communications Chemistry, 2025).

Assays:
Test in all cases: log2 ratio of Biotin-Ahx-Ub-VS probe labelling (fragment/DMSO); higher = less target engagement (more negative = stronger competition), active = hit call of the paper (q ≤ 0.05, log2 ratio ≤ -1)
Settings in all cases: compound concentration: 200 uM; treatment time: 3 h
ALG13 = target: T1, ALG13 (UniProt Q9NP73)
T1 sequence (whole entry): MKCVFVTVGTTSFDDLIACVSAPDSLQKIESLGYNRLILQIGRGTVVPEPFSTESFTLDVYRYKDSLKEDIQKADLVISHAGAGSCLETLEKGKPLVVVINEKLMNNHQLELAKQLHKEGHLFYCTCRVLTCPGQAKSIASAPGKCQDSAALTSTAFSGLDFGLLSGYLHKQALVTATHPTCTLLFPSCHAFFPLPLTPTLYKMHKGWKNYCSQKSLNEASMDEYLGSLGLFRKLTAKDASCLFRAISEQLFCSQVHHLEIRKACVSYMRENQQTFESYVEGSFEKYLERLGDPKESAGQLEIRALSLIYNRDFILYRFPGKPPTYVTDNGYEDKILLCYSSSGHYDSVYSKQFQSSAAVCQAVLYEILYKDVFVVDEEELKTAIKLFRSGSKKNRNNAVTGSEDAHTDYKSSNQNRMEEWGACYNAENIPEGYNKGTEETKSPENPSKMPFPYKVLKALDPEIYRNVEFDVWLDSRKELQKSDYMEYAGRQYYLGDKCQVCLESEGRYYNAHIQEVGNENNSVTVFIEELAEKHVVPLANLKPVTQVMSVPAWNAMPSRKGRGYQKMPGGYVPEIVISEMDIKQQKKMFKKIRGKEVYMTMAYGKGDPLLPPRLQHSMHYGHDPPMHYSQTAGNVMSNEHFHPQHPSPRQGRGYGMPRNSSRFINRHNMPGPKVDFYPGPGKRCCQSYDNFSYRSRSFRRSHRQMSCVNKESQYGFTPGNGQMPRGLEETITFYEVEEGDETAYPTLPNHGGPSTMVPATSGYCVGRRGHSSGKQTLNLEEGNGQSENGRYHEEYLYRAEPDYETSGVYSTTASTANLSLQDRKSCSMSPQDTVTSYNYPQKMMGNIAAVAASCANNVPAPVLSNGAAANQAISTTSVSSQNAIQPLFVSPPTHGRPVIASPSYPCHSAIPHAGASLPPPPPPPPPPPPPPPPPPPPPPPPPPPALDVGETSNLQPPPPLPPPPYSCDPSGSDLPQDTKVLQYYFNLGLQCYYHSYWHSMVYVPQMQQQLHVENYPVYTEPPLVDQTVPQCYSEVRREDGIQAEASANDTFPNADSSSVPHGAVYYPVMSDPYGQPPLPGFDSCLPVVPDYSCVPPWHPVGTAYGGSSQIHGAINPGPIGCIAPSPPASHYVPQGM
How it was run: (§1)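 The table lists average log2 ratios of fragment over vehicle, from an unpaired t-test on global-median-normalised Spectronaut label-free quantities. Proteins with ≥2 unique peptides were used. Samples were HEK293T lysate (495 µg) treated in triplicate with fragment at 200 µM or vehicle for 3 h, then with Biotin-Ahx-Ub-VS (0.5 µM final) for 1 h, with labelled DUBs NeutrAvidin-enriched and run by diaPASEF LC-MS/MS.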

ATXN3 = ATXN3 (UniProt P54252)
How it was run: as §1

BAP1 = target: T2, BAP1 (UniProt Q92560)
T2 sequence (whole entry): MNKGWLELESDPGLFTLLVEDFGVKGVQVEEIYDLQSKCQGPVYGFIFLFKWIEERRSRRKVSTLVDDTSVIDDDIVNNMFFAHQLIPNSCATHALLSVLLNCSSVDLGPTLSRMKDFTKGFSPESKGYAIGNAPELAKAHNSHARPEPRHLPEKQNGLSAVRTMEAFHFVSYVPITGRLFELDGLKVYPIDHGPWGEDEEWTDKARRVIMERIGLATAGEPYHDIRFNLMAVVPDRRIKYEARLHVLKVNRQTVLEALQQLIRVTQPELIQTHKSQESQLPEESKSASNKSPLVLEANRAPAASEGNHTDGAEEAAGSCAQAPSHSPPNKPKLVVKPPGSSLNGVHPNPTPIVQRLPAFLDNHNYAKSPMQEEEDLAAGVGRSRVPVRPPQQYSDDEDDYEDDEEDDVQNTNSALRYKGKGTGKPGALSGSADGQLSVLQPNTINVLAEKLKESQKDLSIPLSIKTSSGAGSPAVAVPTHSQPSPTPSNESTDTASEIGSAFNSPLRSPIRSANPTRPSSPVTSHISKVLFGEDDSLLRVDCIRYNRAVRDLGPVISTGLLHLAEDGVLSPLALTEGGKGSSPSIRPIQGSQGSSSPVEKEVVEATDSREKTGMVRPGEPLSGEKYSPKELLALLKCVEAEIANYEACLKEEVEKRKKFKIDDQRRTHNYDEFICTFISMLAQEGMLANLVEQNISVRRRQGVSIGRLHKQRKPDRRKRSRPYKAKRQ
How it was run: as §1

EIF3F = EIF3F (UniProt O00303)
How it was run: as §1

EIF3H = EIF3H (UniProt O15372)
How it was run: as §1

FAM105A = target: T3, FAM105A (UniProt Q9NUU6)
T3 sequence (whole entry): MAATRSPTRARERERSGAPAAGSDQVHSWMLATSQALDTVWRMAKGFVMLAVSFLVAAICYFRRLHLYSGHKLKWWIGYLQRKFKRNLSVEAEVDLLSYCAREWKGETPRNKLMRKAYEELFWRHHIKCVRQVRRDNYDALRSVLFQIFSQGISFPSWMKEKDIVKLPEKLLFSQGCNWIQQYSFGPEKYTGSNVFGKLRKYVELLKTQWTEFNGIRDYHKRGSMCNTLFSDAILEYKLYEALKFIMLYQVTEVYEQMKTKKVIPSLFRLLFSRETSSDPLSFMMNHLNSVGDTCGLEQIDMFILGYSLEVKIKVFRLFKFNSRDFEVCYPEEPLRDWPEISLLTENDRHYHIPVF
How it was run: as §1

OTUB1 = OTUB1 (UniProt Q96FW1)
How it was run: as §1

OTUD4 = target: T4, OTUD4 (UniProt Q01804)
T4 sequence (whole entry): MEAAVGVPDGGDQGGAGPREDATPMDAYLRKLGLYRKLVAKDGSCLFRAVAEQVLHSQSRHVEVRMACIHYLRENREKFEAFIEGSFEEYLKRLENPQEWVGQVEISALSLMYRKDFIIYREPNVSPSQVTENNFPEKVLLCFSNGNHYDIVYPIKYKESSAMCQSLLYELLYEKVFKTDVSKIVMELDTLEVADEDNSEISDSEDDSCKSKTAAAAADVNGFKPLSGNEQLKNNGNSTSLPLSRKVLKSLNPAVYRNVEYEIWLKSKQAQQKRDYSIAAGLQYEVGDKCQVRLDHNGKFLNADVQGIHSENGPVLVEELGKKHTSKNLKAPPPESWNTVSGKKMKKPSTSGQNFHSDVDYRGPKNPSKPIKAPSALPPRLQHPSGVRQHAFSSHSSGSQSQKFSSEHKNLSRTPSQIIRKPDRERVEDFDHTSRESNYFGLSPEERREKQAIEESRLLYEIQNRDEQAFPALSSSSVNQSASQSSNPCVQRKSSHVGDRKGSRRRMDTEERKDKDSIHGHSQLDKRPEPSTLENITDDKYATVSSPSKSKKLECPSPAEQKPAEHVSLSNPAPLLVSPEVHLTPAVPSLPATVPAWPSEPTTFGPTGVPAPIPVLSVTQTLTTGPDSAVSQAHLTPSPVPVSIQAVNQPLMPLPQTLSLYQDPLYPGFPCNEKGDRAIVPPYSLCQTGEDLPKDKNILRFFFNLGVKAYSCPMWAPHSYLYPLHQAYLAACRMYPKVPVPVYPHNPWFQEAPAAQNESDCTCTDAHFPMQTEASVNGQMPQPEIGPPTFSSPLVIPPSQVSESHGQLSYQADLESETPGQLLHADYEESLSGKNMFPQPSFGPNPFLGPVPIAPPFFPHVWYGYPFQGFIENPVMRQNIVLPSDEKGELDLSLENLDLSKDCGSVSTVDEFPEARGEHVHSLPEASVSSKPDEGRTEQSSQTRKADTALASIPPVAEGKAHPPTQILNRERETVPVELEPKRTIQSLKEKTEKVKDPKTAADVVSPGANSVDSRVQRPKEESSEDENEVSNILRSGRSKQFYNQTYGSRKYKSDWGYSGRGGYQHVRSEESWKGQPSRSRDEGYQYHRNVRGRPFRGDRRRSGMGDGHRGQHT
How it was run: as §1

OTUD5 = target: T5, OTUD5 (UniProt Q96G74)
T5 sequence (whole entry): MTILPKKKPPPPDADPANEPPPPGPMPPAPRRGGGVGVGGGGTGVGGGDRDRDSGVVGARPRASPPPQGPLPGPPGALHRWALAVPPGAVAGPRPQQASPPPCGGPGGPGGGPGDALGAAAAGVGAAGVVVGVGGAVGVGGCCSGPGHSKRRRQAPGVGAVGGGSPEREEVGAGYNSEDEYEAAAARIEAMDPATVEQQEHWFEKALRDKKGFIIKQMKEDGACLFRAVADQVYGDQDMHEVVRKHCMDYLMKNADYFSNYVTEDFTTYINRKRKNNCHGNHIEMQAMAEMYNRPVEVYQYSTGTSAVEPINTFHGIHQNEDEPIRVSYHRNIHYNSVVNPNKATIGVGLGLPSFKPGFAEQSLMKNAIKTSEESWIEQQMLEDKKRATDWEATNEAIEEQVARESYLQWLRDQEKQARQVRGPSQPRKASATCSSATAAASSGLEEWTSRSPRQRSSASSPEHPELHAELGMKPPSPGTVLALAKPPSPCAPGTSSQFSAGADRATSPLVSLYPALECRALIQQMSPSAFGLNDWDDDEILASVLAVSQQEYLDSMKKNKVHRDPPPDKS
How it was run: as §1

Measured: log2 ratio of Biotin-Ahx-Ub-VS probe labelling

Chain of ATXN3 (P54252 whole entry): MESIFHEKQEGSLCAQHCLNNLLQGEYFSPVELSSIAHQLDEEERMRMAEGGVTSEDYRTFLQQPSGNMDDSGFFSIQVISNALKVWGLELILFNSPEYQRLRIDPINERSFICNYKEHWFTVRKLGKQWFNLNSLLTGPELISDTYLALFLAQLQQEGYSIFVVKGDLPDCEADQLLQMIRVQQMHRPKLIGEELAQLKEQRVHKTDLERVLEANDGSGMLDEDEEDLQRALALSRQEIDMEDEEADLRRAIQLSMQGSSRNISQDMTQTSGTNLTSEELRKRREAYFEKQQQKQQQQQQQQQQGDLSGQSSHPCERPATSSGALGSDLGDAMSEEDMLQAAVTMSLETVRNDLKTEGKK
Chain of OTUB1 (Q96FW1 whole entry): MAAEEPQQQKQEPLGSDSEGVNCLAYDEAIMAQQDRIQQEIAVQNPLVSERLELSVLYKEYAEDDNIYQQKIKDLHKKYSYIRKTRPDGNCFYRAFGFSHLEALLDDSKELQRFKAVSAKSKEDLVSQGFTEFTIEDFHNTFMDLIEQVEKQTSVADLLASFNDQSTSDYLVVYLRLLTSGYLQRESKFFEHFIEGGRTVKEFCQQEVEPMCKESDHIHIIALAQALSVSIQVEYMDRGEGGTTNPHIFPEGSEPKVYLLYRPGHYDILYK
Chain of EIF3H (O15372 whole entry): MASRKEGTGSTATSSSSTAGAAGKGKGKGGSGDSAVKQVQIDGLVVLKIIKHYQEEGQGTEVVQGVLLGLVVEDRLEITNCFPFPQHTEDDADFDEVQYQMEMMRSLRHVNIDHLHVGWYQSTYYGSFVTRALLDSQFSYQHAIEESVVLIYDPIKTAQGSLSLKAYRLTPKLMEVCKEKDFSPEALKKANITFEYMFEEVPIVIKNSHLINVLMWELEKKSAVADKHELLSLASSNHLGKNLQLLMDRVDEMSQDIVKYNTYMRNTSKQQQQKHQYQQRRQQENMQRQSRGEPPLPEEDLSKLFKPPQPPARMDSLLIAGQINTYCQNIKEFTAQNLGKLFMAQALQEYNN
Chain of EIF3F (O00303 whole entry): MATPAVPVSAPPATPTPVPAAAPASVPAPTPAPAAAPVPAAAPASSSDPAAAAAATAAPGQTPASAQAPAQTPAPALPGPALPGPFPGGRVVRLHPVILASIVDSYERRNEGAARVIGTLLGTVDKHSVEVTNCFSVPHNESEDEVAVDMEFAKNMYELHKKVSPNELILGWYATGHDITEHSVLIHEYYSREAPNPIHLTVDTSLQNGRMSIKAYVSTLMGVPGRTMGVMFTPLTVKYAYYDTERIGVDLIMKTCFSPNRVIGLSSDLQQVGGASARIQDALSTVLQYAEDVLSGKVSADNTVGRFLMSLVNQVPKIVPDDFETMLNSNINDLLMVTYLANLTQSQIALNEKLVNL

O=C(CCl)N1CCN2C(=O)CCC2C1 (centres undefined)
inactive: ALG13 0.0971 | ATXN3 -0.237 | BAP1 -0.591 | EIF3F 0.0885 | EIF3H -0.0249 | FAM105A 0.154 | OTUB1 -0.19 | OTUD4 -0.461 | OTUD5 -0.499
